In PubChem BioAssay (NCATS):
Records with an inconclusive call do not appear. Calls of active or inactive are those of the source. Unless noted, calls follow the shape of the full dose curve.

Key:
[1] = molecular target: Bile acid receptor (Homo sapiens) (UniProt Q96RI1); test: qHTS assay for small molecule antagonists of farnesoid X receptor signaling (AID 588526); conditions: HEK293T FXR-UAS-bla, beta-lactamase ratio, antagonist mode; series mostly up to 76.7 µM; also: % is scaled to controls: 0 for no effect and ±100 for the full control effect
Chain of Bile acid receptor (Homo sapiens) (Q96RI1 whole entry, looked up): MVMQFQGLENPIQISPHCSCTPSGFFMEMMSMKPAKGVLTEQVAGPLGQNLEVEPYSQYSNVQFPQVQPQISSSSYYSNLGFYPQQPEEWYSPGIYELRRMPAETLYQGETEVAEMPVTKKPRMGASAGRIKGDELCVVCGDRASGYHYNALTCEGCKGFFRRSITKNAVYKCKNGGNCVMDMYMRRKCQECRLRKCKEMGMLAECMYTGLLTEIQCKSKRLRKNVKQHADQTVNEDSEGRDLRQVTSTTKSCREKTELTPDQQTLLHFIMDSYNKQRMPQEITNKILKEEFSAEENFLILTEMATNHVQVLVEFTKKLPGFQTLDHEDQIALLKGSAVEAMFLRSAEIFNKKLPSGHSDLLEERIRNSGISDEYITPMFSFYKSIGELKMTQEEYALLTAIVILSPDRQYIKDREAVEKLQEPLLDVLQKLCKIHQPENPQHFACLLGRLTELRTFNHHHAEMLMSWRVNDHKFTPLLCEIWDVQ
Method in brief: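 Beta-lactamase reporter antagonist mode: HEK293T FXR-UAS-bla cells, titrated compound, CDCA stimulation, 16 h 37 C, CCF4 dye 2 h RT. Data normalized to CDCA 50 uM and DMSO; Hill-fit IC50.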

[2] = molecular target: Glucocorticoid receptor (Homo sapiens) (UniProt P04150); test: qHTS assay for small molecule agonists of glucocorticoid receptor signaling (AID 588532; active = well fitted curve in the direction sought with a large enough effect in the signal ratio, with a control signal flat; the % refers to the signal ratio;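 also: 100% = dexamethasone at 0.1 µM and 0% = DMSO only wells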); conditions: HeLa MMTV-bla, beta-lactamase ratio, agonist, 18 h; activation: stronger effect = higher value, percent of dexamethasone control, DMSO zero
Chain of Glucocorticoid receptor (Homo sapiens) (P04150 whole entry, looked up): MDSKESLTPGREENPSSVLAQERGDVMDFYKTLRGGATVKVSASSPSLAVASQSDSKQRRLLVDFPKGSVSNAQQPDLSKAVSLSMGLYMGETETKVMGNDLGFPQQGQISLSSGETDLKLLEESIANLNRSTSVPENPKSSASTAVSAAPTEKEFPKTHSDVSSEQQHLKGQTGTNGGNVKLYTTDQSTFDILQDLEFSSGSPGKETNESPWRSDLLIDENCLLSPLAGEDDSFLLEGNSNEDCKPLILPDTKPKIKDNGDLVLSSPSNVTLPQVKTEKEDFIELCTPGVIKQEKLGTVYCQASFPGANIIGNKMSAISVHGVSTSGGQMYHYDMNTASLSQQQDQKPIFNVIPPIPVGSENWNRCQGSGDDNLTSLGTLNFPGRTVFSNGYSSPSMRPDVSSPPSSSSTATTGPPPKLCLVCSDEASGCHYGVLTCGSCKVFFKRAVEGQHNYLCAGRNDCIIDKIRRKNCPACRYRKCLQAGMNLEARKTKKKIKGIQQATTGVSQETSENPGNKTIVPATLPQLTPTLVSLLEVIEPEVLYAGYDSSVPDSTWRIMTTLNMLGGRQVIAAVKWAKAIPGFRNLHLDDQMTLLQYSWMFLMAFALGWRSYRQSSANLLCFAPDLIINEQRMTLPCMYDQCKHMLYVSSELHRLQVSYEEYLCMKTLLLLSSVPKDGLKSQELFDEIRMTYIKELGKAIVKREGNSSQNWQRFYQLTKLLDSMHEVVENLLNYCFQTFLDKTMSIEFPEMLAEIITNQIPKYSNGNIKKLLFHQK
Method in brief: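 Agonist-mode qHTS: GRE-driven beta-lactamase in HeLa cells exposed 18 h to titrated compounds (up to 92 uM), then CCF4 ratio read after 2 h at RT; Hill-fitted EC50, efficacy relative to 0.1 uM dexamethasone.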

[3] = molecular target: Glucocorticoid receptor (Homo sapiens) (UniProt P04150); test: qHTS assay for small molecule antagonists of glucocorticoid receptor signaling (AID 588533; active = well fitted inhibition curve with a large enough effect in the signal ratio, with a control signal flat, not every such curve was filed as active; the % refers to the signal ratio;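 also: cells stimulated with 2 nM dexamethasone as agonist; % is scaled to controls: 0 for no effect and ±100 for the full control effect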); conditions: HeLa MMTV-bla, GRE beta-lactamase ratio, antagonist mode, 18 h; series mostly up to 76.8 µM
Method in brief: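 Antagonist-mode qHTS: compound titrations added to GRE-bla HeLa cells, then dexamethasone 2 nM final; 18 h, 37 C. CCF4 FRET fluorescence normalized to dexamethasone and DMSO; IC50 from Hill fit.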

[4] = qHTS assay for small molecule antagonists of peroxisome proliferator-activated receptor delta signaling (AID 588535; active = well fitted inhibition curve with a large enough effect in the signal ratio, with a control signal flat, not every such curve was filed as active; the % refers to the signal ratio;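 as to max response: cells co-treated with a PPAR-delta agonist as stimulator during compound exposure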); conditions: HEK293T PPARd-UAS-bla, beta-lactamase FRET ratio, 18 h; 460 nm channel
Method in brief: (§1)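 Titrations were run on PPAR-delta-UAS-bla HEK293T cells in charcoal/dextran-stripped serum, incubated 18 h at 37 C. CCF4 fluorescence (460/530 nm) after 2 h RT; Hill equation yields IC50 and maximal response.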

[5] = molecular target: Peroxisome proliferator-activated receptor delta (Homo sapiens) (UniProt Q03181); test: as above; conditions: HEK293T PPARd-UAS-bla, beta-lactamase FRET ratio, 18 h; series mostly up to 76.7 µM
Chain of Peroxisome proliferator-activated receptor delta (Homo sapiens) (Q03181 whole entry, looked up): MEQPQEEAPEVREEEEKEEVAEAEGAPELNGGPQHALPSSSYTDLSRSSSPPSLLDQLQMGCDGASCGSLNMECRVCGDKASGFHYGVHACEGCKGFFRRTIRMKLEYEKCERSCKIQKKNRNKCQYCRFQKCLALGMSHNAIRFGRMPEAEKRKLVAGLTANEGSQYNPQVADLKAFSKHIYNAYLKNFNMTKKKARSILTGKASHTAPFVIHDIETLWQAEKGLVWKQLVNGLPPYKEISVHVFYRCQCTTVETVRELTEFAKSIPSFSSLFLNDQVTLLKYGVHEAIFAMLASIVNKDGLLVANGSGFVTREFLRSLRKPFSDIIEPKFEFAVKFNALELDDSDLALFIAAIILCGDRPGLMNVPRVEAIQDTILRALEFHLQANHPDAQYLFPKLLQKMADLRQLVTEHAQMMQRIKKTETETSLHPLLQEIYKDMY
Method in brief: as §1

[6] = molecular target: Peroxisome proliferator-activated receptor gamma (Homo sapiens) (UniProt P37231); test: qHTS assay for small molecule agonists of peroxisome proliferator-activated receptor gamma signaling (AID 588536; active = well fitted curve in the direction sought with a large enough effect in the signal ratio, with a control signal flat, not every such curve was filed as active; the % refers to the signal ratio;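 also: 0% = DMSO basal wells and 100% = rosiglitazone at 2 µM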); conditions: HEK293 PPARg-UAS-bla, beta-lactamase ratio, 16 h; series mostly up to 76.7 µM
Chain of Peroxisome proliferator-activated receptor gamma (Homo sapiens) (P37231 whole entry, looked up): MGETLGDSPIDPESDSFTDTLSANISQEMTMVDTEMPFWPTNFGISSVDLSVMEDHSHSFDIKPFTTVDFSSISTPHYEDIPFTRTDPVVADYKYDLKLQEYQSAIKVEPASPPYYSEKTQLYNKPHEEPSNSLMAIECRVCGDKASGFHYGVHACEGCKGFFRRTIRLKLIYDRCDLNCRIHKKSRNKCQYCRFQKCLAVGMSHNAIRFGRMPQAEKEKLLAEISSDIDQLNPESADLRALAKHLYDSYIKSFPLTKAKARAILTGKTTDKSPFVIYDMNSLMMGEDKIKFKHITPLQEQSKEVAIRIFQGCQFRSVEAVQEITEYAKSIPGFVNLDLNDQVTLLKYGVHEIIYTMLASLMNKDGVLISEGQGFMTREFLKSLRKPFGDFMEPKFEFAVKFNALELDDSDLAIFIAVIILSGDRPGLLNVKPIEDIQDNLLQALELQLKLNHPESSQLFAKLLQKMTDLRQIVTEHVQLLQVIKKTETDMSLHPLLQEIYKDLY
Method in brief: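 Beta-lactamase reporter read-out: CCF4 fluorescence (ex 405, em 460/530 nm) after 2 h at RT. HEK293 GeneBLAzer cells were treated for 16 h at 37 C. Hill fits gave EC50 and efficacy versus 2 uM rosiglitazone (100%) and DMSO (0%).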

[7] = qHTS assay for small molecule agonists of the antioxidant response element (ARE) signaling pathway (AID 651741; active = well fitted activation curve with a large enough effect in the signal ratio; the % refers to the signal ratio; also: potency is read from the fitted curve at half-maximal effect; as to activation: % of control where 0% means no effect); conditions: HepG2 ARE-bla reporter, beta-lactamase FRET ratio, 16 h; series mostly up to 96 µM
Method in brief: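 Beta-lactamase reporter under ARE control in HepG2 cells, 2,000 per well, was induced by 16 h compound treatment at 37 C. Read-out was fluorescence from LiveBLAzer B/G FRET substrate after 2 h at room temperature.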

[8] = qHTS assay for small molecule activators of the nuclear factor-kappa B (NF-kB) signaling pathway (AID 651749; active = well fitted activation curve with a large enough effect in the signal ratio; the % refers to the signal ratio; also: % of control where 0% means no effect); conditions: NF-kB-bla ME-180 cells, beta-lactamase FRET ratio, 16 h; activation: stronger effect = higher value
Method in brief: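 Activation measured after 16 hr compound treatment at 37C, 5% CO2, of 2,000 ME-180 cells/well stably expressing an NF-kB response element–driven beta-lactamase reporter, via FRET-disruption fluorescence.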

[9] = qHTS assay for environmental chemicals that activate the Aryl hydrocarbon Receptor (AhR) signaling pathway (AID 651777; active = well fitted curve in the direction sought with a large enough effect; an effect the other way counts as inactive or inconclusive; also: nearly all actives have a fitted effect of over 15% in size; also: potency is read from the fitted curve at half-maximal effect; as to activation: % of control where 0% means no effect); conditions: 1A2-DRE human hepatoma cells, luciferase, 24 h; activation: stronger effect = higher value
Method in brief: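 Luminescence read-out: One-Glo added for 30 min at RT after 24 hr compound treatment (37 C, 5% CO2) of human hepatoma cells expressing a DRE/CYP1A2 promoter–luciferase reporter; increased signal indicates AhR activation.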

[10] = qHTS assay for small molecule agonists of the antioxidant response element (ARE) signaling pathway measured by Nrf2-dependant transcriptional activity (AID 720636; active = well fitted curve in the direction sought with a large enough effect in the repeat runs; an effect the other way counts as inactive or inconclusive;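 also: HepG2 cells with an ARE-driven luciferase reporter; % of control where 0% means no effect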); conditions: ARE-luc HepG2, Nrf2 luciferase reporter, 16 h; series mostly up to 92.4 µM
Method in brief: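 HepG2 ARE-luc reporter line, 1% dialyzed FBS; 6 hr attachment at 37 C, compound pinned in, 16 hr at 37 C/5% CO2; ONE-Glo, 30 min RT, luminescence read.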

[11] = qHTS assay for cell viability of the p53RE-bla HCT-116 cell line (AID 743292; active = well fitted curve in the direction sought with a large enough effect; an effect the other way counts as inactive or inconclusive; also: % is scaled to controls: 0 for no effect and ±100 for the full control effect; nearly all actives have a fitted effect of over 55% in size); conditions: p53RE-bla HCT-116 viability, ATP luminescence, 16 h; series mostly up to 95 µM
Method in brief: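 Luminescent ATP quantitation (CellTiter-Glo) served as the viability read-out; reagent was added after 16 h compound exposure at 37 C and read after 30 min at room temperature. Cells: p53RE-bla HCT-116, 4,000 per well.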

[12] = molecular target: Nuclear receptor subfamily 1 group I member 2 (Rattus norvegicus) (UniProt Q9R1A7); test: qHTS assay for small molecule activators of the rat pregnane X receptor (rPXR) signaling pathway (AID 651751; call rule not given here; also: 0% is about no effect); conditions: rPXR reporter cells, luciferase (One-Glo), 24 h
Chain of Nuclear receptor subfamily 1 group I member 2 (Rattus norvegicus) (Q9R1A7 whole entry, looked up): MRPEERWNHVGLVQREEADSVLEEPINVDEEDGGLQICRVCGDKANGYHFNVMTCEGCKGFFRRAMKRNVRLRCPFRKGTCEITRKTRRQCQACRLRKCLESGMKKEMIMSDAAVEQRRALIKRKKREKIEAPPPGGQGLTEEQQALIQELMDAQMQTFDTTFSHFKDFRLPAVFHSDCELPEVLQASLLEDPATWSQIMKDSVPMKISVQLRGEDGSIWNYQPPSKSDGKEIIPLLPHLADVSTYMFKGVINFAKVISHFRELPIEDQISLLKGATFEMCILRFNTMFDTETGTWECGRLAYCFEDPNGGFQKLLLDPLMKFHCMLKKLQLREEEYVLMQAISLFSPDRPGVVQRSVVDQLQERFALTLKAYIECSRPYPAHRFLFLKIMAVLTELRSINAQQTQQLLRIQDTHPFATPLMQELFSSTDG

[13] = molecular target: Bile acid receptor (Homo sapiens) (UniProt Q96RI1); test: qHTS assay for small molecule agonists of farnesoid X receptor signaling (AID 588527); conditions: HEK293T FXR-UAS-bla, beta-lactamase ratio, 16 h; activation: stronger effect = higher value;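 also: 0% = vehicle basal and 100% = reference agonist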
Method in brief: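 Read-out: beta-lactamase reporter fluorescence with CCF4 substrate in GeneBLAzer FXR-UAS-bla HEK293T cells, after 16 h compound exposure at 37 C. Response scaled between DMSO basal (0%) and chenodeoxycholic acid at 100 uM (100%).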

[14] = molecular target: Peroxisome proliferator-activated receptor gamma (Homo sapiens) (UniProt P37231); test: qHTS assay for small molecule antagonists of peroxisome proliferator-activated receptor gamma signaling (AID 588537; active = well fitted inhibition curve with a large enough effect in the signal ratio, with a control signal flat, not every such curve was filed as active; the % refers to the signal ratio; also: potency is read from the fitted curve at half-maximal effect); conditions: HEK293 PPARg-UAS-bla, beta-lactamase ratio, antagonist mode; series mostly up to 76.8 µM
Method in brief: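 Antagonist-mode β-lactamase reporter screen run as a titration series. HEK293 PPARγ-UAS-bla cells are stimulated with rosiglitazone (50 nM final) for 16 h, then CCF4 is read at 460/530 nm. Data are scaled between DMSO and rosiglitazone and fitted to the Hill equation.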

[15] = molecular target: Thyroid hormone receptor beta (Homo sapiens) (UniProt P10828); test: qHTS assay for small molecule antagonists of thyroid hormone receptor beta signaling (AID 588547; active = well fitted inhibition curve with a large enough effect in the signal ratio, with a control signal flat, not every such curve was filed as active; the % refers to the signal ratio; also: potency is read from the fitted curve at half-maximal effect;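 as to activity change % (negative = inhibition): cells stimulated with 0.4 nM T3 agonist during compound exposure; % is scaled to controls: 0 for no effect and ±100 for the full control effect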); conditions: TR-UAS-bla HEK293, beta-lactamase ratio, antagonist mode, 18 h
Chain of Thyroid hormone receptor beta (Homo sapiens) (P10828 whole entry, looked up): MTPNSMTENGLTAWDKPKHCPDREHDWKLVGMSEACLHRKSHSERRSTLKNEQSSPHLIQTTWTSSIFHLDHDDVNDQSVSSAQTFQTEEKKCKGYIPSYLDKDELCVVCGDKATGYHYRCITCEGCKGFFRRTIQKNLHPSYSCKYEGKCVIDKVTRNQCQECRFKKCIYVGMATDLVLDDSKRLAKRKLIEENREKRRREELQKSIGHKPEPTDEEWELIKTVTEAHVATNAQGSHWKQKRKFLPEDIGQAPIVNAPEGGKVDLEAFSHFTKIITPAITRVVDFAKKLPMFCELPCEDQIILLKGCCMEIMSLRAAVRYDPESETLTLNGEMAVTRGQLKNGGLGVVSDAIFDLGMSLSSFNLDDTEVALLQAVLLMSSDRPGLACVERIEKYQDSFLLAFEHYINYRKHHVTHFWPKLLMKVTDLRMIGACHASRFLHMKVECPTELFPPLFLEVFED
Method in brief: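 Inhibition of T3-driven (0.4nM final) beta-lactamase reporter activity was measured over 0.59 nM to 92 uM compound after 18 h at 37 C. The cells were GripTite HEK293 TR-UAS-bla in charcoal/dextran-stripped serum, with CCF4 ratio read-out and IC50 from Hill fits.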

[16] = Nrf2 qHTS screen for inhibitors: Validation (AID 493153; active = well fitted inhibition curve with a large enough effect in the main read-out, with a control signal flat, not every such curve was filed as active; also: potency is read from the fitted curve at half-maximal effect); conditions: A549 ARE-Fluc reporter, 18-24 h; Potency: luciferase luminescence; viability change: measured here: cytotoxicity max response
Method in brief: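 Concentration-response on A549 ARE_Fluc reporter cells exposed 18-24 h at 37 C, 5% CO2. Cytotoxicity read first by CellTiter-Fluor fluorescence (Ex 405/Em 525), then Nrf2 inhibition by BugLite luminescence after 15 min.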

[17] = molecular target: Estrogen receptor (Homo sapiens) (UniProt P03372); test: qHTS assay for small molecule antagonists of estrogen receptor alpha signaling (AID 588513; active = well fitted curve in the direction sought with a large enough effect in the signal ratio, with a control signal flat, not every such curve was filed as active; the % refers to the signal ratio; also: potency is read from the fitted curve at half-maximal effect); conditions: ER-alpha-UAS-bla HEK293, beta-lactamase ratio, antagonist mode; series mostly up to 76.9 µM
Chain of Estrogen receptor (Homo sapiens) (P03372 whole entry, looked up): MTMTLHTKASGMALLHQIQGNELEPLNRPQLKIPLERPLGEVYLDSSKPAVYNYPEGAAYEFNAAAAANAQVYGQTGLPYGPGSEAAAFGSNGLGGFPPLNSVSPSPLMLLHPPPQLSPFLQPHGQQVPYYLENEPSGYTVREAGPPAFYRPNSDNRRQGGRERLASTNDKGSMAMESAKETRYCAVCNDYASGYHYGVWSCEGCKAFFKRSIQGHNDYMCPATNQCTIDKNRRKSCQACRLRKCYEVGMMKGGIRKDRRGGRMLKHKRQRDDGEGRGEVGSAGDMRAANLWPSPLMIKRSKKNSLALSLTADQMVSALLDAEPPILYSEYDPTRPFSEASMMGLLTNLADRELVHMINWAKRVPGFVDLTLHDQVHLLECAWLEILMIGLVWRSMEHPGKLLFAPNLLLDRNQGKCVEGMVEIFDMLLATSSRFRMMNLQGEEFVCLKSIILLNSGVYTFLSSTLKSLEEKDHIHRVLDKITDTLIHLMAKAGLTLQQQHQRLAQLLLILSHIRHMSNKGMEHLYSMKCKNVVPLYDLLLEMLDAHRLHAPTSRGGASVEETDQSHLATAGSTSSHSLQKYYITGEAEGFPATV
Method in brief: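 ER-alpha-UAS-bla GripTite HEK 293 cells in 2% charcoal/dextran-treated FBS medium; compounds titrated (1:2, duplicate), then stimulated with 0.5 nM 17-beta-estradiol for 18 h at 37C. CCF4 beta-lactamase fluorescence; Hill-fit IC50 and efficacy.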

[18] = molecular target: Estrogen receptor (Homo sapiens) (UniProt P03372); test: qHTS assay for small molecule agonists of estrogen receptor alpha signaling (AID 588514); conditions: ER-alpha-UAS-bla HEK293, beta-lactamase ratio, 18 h; series mostly up to 76.8 µM;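 also: 0% = vehicle only and 100% = reference agonist; nearly all actives have a fitted effect of over 70% in size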
Method in brief: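 EC50 and efficacy came from Hill fits of beta-lactamase reporter signal (CCF4 dye, 2 h at room temperature) scaled between DMSO and 20 nM 17-beta-estradiol. Agonist mode: HEK293 ER-alpha-UAS-bla cells in charcoal/dextran-stripped serum medium, 18 h compound exposure at 37 C.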

[19] = qHTS assay for small molecule activators of the human pregnane X receptor (PXR) signaling pathway (AID 720659; call rule not given here; also: 0% is about no effect); conditions: DPX-2 HepG2 CYP3A4-luciferase, 24 h; series mostly up to 92.3 µM
[20] = molecular target: Mitogen-activated protein kinase 10 (Mus musculus) (UniProt Q61831); test: JNK3 AlphaScreen Assay (AID 530; active = well fitted curve in either direction with a large enough effect, not every such curve was filed as active;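 also: kinase came from lysate of stimulated human HepG2 cells; signal reports phosphorylation of biotinylated GST-cJun 1-79 at Ser73 with 10 µM ATP; % is scaled to controls: 0 for no effect and ±100 for the full control effect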); conditions: JNK3 lysate, c-Jun phosphorylation; series mostly up to 57.1 µM
Method in brief: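 qHTS titrations with 15 min compound pre-incubation before adding ATP (10 uM final). Read-out: AlphaScreen of Ser73-phosphorylated biotin-GST-cJun using HepG2 lysate JNK3 activated by IL-1β and TNFα.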

CC(C)=CC1C(C(=O)OCc2coc(Cc3ccccc3)c2)C1(C)C (centres undefined)
active: Potency [7] 61.1 µM
-29.1%: max response [4]
inactive: Potency [1] | activation [2] 2.93% | Potency [3] | Potency [5] | Potency [6] | activation [8] 0.13% | activation [9] 3.96% | Potency [10] | Potency [11] | max response [12] 7.41%

C#CCN1CC(=O)N(COC(=O)[C@@H]2[C@@H](C=C(C)C)C2(C)C)C1=O
-9.7%: max response [4]
inactive: Potency [1] | activation [13] 5.41% | activation [2] -0.459% | Potency [5] | Potency [6] | Potency [14] | activity change % (negative = inhibition) [15] 21.3%

CC[C@@H](CO)Nc1nc(NCc2ccccc2)c2ncn(C(C)C)c2n1
-22.6%: viability change [16]
active: Potency [16] 18.4 µM

O=C(NC(=O)c1c(F)cccc1F)Nc1ccc(Cl)cc1
-32.8%: max response [4]
inactive: Potency [17] | Potency [18] | Potency [1] | activation [13] 1.72% | Potency [5] | Potency [14] | activation [8] 0.393% | Potency [11] | max response [12] 11% | outcome [19]
active: Potency [9] 2.51 µM

CCCCN(CC)c1c([N+](=O)[O-])cc(C(F)(F)F)cc1[N+](=O)[O-]
inactive: activation [2] -5.8% | Potency [3] | Potency [5] | Potency [14] | activity change % (negative = inhibition) [15] -21.6% | Potency [7] | activation [8] -1.55% | activation [9] -0.444% | Potency [10] | Potency [11] | max response [12] 3.44%
41.5%: max response [4]

CSc1nc(NC(C)C)nc(NC(C)C)n1
inactive: Potency [18] | Potency [6] | Potency [14] | activity change % (negative = inhibition) [15] -0.16% | activation [9] -2.16% | Potency [10]

O=C1C=C2C(=CCOC2O)O1 (centres undefined)
active: Potency [14] 20 µM
inactive: Potency [18] | activation [13] -4.19% | activation [8] 2.18% | max response [12] -14.8% | outcome [19]

N#Cc1c(Cl)c(Cl)c(Cl)c(C#N)c1Cl
active: Potency [15] 2.51 µM
inactive: Potency [10]

CC(C)N(C(=O)CCl)c1ccccc1
inactive: activation [2] -11.4% | activation [9] -1.87% | Potency [11] | outcome [19]
active: Potency [17] 15.8 µM [inhibitor] | Potency [7] 17.2 µM

CNC(=O)[C@H]1C[C@@H]1[C@H](NP(=O)(c1ccccc1)c1ccccc1)c1ccccc1
inactive: outcome [20]

CCCC/C(C)=C/[C@@H](NP(=O)(c1ccccc1)c1ccccc1)c1ccccc1
inactive: outcome [20]

CCCC/C=C/[C@@H](NP(=O)(c1ccccc1)c1ccccc1)c1ccccc1OC
inactive: outcome [20]
